Compound activity from PubChem BioAssay.
GPR151 activ: activators of human GPR151 | PathHunter beta-arrestin GPR151 cells, luminescence | activation, % at 11.2 µM | 650,000 compounds, 1% hits | AID 1508602; in the data active means activation above about 4.9%;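 further: 0% = median of compound wells and 100% = cells with positive control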
MITF inh: blocks human microphthalmia-associated transcription factor | O75030 | AlphaScreen MITF homodimerization, bead proximity signal | inhibition, % at 2.6 µM | 650,000 compounds, 0.91% hits | AID 1259374; in the data active means inhibition above about 50%;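 further: 0% = vehicle wells with protein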
Target sequence (O75030 whole entry, looked up): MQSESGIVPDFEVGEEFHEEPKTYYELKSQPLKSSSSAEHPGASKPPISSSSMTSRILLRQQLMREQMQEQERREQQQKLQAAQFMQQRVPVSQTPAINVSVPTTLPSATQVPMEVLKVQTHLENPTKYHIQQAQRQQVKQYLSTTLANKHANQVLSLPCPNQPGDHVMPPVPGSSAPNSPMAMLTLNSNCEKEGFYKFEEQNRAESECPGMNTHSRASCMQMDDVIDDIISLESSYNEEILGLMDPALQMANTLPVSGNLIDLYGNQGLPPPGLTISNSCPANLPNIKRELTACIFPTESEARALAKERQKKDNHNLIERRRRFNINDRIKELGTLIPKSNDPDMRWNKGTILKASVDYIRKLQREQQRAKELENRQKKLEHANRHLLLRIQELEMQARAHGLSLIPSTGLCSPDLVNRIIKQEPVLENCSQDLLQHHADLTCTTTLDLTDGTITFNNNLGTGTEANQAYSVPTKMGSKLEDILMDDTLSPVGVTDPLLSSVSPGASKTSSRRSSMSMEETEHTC
FBW7 act: activators of human E3 ligase FBW7; AlphaScreen FBW7–phospho-cyclin E peptide binding, activator screen; normalized activity (activation), % at 26.1 µM; 650,000 compounds, 0.13% hits; AID 1259310; in the data active means normalized activity above about 1.9%;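 further: purified mutant Fbw7 with reduced substrate affinity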
TEAD-YAP inh: TEAD-YAP interaction inhibition | HEK-TIYL cells, TEAD-Gal4/YAP UAS-luciferase luminescence | inhibition, % at 9.12 µM | 640,000 compounds, 1.4% hits | AID 1259422; in the data active means inhibition above about 32%;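 further: 0% = median of test compound wells and 100% = reference inhibitor wells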
Starred values were filed as active, the others as inactive. In the library only some 3.5% were active in any assay of this set; here they are far more common.

SMILES	GPR151 activ	MITF inh	FBW7 act	TEAD-YAP inh
COC(=O)C1=CN(Cc2ccc(F)cc2)C=C(C(=O)OC)C1c1cccc(F)c1	-0.4	8.3	-0.2	-2.5
COC(=O)c1ccc(C2Oc3c(OC)cccc3C3CC(c4cccc(OC)c4)=NN32)cc1 (stereo not given)	-3.3	19.0	0.1	63.3*
COc1cccc(CC(=O)n2nc(N)c3cc4ccc(OC)cc4nc32)c1	0.2	3.8	0.2	8.4
Cc1c(C(=O)C(=O)N2CC=C(c3ccccc3)CC2)c2ccccc2n1C	-1.7	-1.5	-0.1	52.5*
COc1ccc(C)cc1Nc1c2c(nc3ncnn13)CCC2	0.3	7.9	-0.1	38.3*
CN(C)c1cccc(Nc2nc3ncnc(NC4CCN(Cc5ccccc5)CC4)c3[nH]2)c1	3.5	5.7	-0.2	-6.4
Cn1cc(/C=C2/NC(=O)N(c3cccc(Cl)c3)C2=O)c2ccccc21	1.8	10.1	0.1	50.4*
Cc1ccc(C)c(NC(=O)C2(C)CC3c4ccccc4C2c2ccccc23)c1 (stereo not given)	1.4	11.2	0.2	3.9
c1cc(-c2cnc3ccc(NCc4ccc5c(c4)OCO5)nn23)ccn1	-0.1	8.7	0.2	47.1*
CCOC(=O)c1ccc(NC(=O)c2cccc(Oc3ccccc3)c2)cc1	1.4	-6.6	0.1	47.9*
O=c1oc2c(Br)cc(Br)c(O)c2s1	0.9	8.2	-0.7	-10.7
N#CC1=C(N)Oc2cc3ccccc3cc2C1c1cccnc1 (stereo not given)	-1.0	9.9	0.2	48.3*
O=C(CSc1ccc(Cl)cc1)Nc1nc2ccc(-c3ccncc3)cc2s1	1.1	-0.2	1.2	77.2*
Cc1ccc(CC(=O)OCCNC(=O)c2cccnc2)cc1	3.7	2.7	0.0	10.8
Cc1cc(=O)[nH]c(SCc2cccc(Oc3ccccc3)c2)n1	0.2	-7.3	0.0	-2.0
CCOC(=O)N1CCc2c(sc(NCc3cccc(OC)c3)c2C(=O)Nc2ccccc2OCC)C1	0.8	2.4	0.1	-4.7
CC(=O)Oc1ccc(/C=C/c2nc(-c3ccccc3O)n[nH]2)cc1	-0.2	-4.7	-0.1	-63.1
COc1ccc(CN2CCC(N3CCCCC3)CC2)c(OC)c1	-0.5	25.4	0.1	1.2
O=C(Nc1ccc(N2CCN(C(=O)c3ccco3)CC2)cc1)c1cccc2ccccc12	0.4	9.4	0.2	54.5*
Cc1ccc(C)c(N2CCN(Cc3cccnc3)CC2)c1	-0.9	29.9	0.0	9.4
COc1cc2c(cc1OC)CN(Cc1cc(OC)c(O)c([N+](=O)[O-])c1)CC2	0.6	41.9	-0.1	9.9
COc1ccc(C(=O)N2CCc3cc(OC)c(OC)cc3C2COc2ccc([N+](=O)[O-])cc2)cc1OC (stereo not given)	-1.4	-2.2	-0.1	-13.0
C=CCn1c(N2C(=O)CC(Cc3ccccc3)C2=O)nc2ccccc21 (stereo not given)	2.3	19.5	0.8	-5.5
O=C(NC1CCCCC1)c1ccc([N+](=O)[O-])cc1Cl	1.3	-2.1	0.7	39.9*
Cc1cccc(-n2ncc3c(N(C)C4CCCCC4)ncnc32)c1	1.4	-16.7	0.1	96.5*
SMILES	GPR151 activ	MITF inh	FBW7 act	TEAD-YAP inh
c1cnc2ccc(Nc3nccc(Nc4ccc(N5CCOCC5)cc4)n3)cc2c1	4.7	24.3	0.0	81.5*
Cc1cc([N+](=O)[O-])nn1CC(=O)Nc1cccc(F)c1C#N	0.5	6.0	0.3	36.4*
COc1ccc(N2C(N)=C(C#N)C(c3ccc(OC)c(OC)c3)C3=C2CC(C)(C)CC3=O)cc1 (stereo not given)	-0.8	-1.4	0.0	40.0*
CC(C)Oc1ccccc1/C=C1/SC(N2CCCC2)=NC1=O	-2.2	-6.0	0.1	38.1*
Fc1ccccc1-c1cnn2c(NCCc3ccccn3)ccnc12	-2.6	-13.7	-0.4	72.5*
O=C(Nc1cc(-c2ccncc2)c[nH]c1=O)C1Cc2c(ccc3ccccc23)O1 (stereo not given)	-0.9	7.4	0.0	32.8*
O=C1OC(c2ccc(Cl)c(Cl)c2)=N/C1=C\c1ccccc1	0.9	-3.7	0.0	4.6
COc1ccc(-c2nc3ccccc3c(=O)n2OC(=O)c2ccc(C(C)(C)C)cc2)cc1OC	-1.8	-3.4	0.1	-13.6
Clc1ccc(-c2cnc3ccc(NCc4ccc5c(c4)OCO5)nn23)cc1	-0.6	0.0	0.7	-8.6
COc1ccc(CN(CC2CCCO2)C(=O)c2cc3ccccc3oc2=O)cc1OC (stereo not given)	1.0	3.6	-0.1	8.6
O=C(NCc1cccc(C(F)(F)F)c1)c1csc(Nc2ccc(N3CCOCC3)cc2)n1	2.6	22.1	0.1	51.4*
O=C1OCCN1c1ccc(Nc2nccc(-c3cncc(N4CCOCC4)c3)n2)cc1	0.9	0.1	-0.3	38.5*
Cc1ncc2c(c1CNC(=O)c1cc3ccccc3[nH]1)CCN(C(=O)CCCN(C)C)C2	0.0	3.6	-0.3	1.0
